Results as given in PubChem BioAssay (NCATS).
Values joined by “and” are separate entries in the source; they are usually repeats but may differ in a detail not shown here. Equal values may be shown once. Inconclusive results are not listed. Active and inactive are the calls of the source. Unless noted, calls come from the whole dose curve; as a rule, active = well fitted curve in the direction sought with a large enough effect; inconclusive = small, poorly fitted or top-dose-only effect, or another doubt; inactive = no such curve, though single readings can be large; an effect the other way counts as inactive or inconclusive.

Assays:
[1] = qHTS Assay for Identification of Small Molecule Agonists for Thrombopoietin (TPO) Signaling Pathway (AID 917); note: % is set by controls: 0 for no effect and ±100 for the full control effect
Outline: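 Cell-based luciferase reporter screen. Mouse Ba/F3 line stably expressing human TPO receptor; IL-3 removed overnight before plating. Co-treatment with compound and EC50 TPO (26 pM), 24 hrs at 37 C, then luminescence.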

[2] = Cell Viability - HepG2 (AID 433; calls by dose curve;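 note: potency is the fitted concentration of half-maximal effect; cells exposed to compound for 40 hours; potency for ATP loss meaning cytotoxicity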); conditions: qHTS
Outline: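 Read-out is luciferase-based quantitation of cellular ATP as a measure of viable HepG2 cells after 40 h treatment at 37 °C. Signal decrease is scaled between DMSO-only and 100 uM tamoxifen controls, with AC50 fitted by the Hill equation.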

[3] = Cell Viability - MRC5 (AID 434; calls by dose curve;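 note: potency is the fitted concentration of half-maximal effect; cells exposed to compound for 40 hours at 37 °C; potency reflects cytotoxicity seen as loss of intracellular ATP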); conditions: MRC5 lung fibroblast viability, qHTS
Outline: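 AC50 values come from Hill-equation fits of intracellular ATP loss, measured by CellTiter-Glo luminescence. Normal lung fibroblasts (MRC5) had 40 hr compound treatment at 37 C, normalized between DMSO and 100 uM tamoxifen.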

[4] = Cellular Toxicity (caspase-3) Mesangial (AID 660);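 note: combined caspase 3 and 7 activity read by Caspase-Glo luminescence; cells exposed to compound for 16 h before the caspase read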
Outline: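 Seed cells derived from normal human renal glomeruli, incubate 5 h, add compounds across concentrations and incubate 16 h at 37 °C. Caspase 3/7 activation is then quantified by luciferase light, with AC50 derived by Hill modeling.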

[5] = Cell Viability - LYMP2-001 (AID 921);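 note: series mostly up to about 92 µM; cells exposed to compound for 24 h at 37 °C; 0% = DMSO only and full inhibition = tetraoctylammonium bromide control wells; nearly all actives have a fitted effect of over 70% in size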
Outline: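 Steps: seed 2500 lymphoblastoid cells/well; 5 hr, 37 C; add compound; 24 hr, 37 C; CellTiter-Glo reagent, 30 min room temperature; read luminescence. Concentration-response modeled by Hill equation for AC50.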

[6] = MultiTox-Fluor Cytotoxicity Assay - LYMP1-002 - Dead Cells (AID 960);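 note: 0% = DMSO and 100% = tetraoctylammonium bromide; nearly all actives have a fitted effect of over 60% in size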
Outline: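 Cells were plated, rested 5 hr, then treated with compound dilution series for 16 hr at 37 C. After adding substrate reagent and 60 min at room temperature, dead-cell protease fluorescence gave concentration-response curves fitted by the Hill equation.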

[7] = Cell Viability - LYMP2-011 (AID 969);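 note: 0% = DMSO only and full inhibition = 92 µM tetraoctylammonium bromide; nearly all actives have a fitted effect of over 60% in size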
Outline: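 In this qHTS cytotoxicity format, compounds are tested across concentrations on human lymphoblastoid cells in complete medium for 24 hours at 37 C. Viability is taken as cellular ATP measured by luciferase luminescence.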

[8] = Cell Viability - LYMP2-013 (AID 970);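 note: series mostly up to about 92 µM; cells exposed to compound for 24 h at 37 °C; 0% = DMSO only and full inhibition = tetraoctylammonium bromide control; nearly all actives have a fitted effect of over 55% in size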
Outline: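 Cytotoxicity is scored as a concentration-dependent drop in intracellular ATP in human lymphoblastoid cells after 24 hr compound exposure at 37 C. ATP is quantified by luciferase luminescence, and AC50 values come from Hill-equation modeling.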

[9] = Cell Viability - LYMP2-006 (AID 978); note: series mostly up to about 92 µM; % is set by controls: 0 for no effect and ±100 for the full control effect; nearly all actives have a fitted effect of over 60% in size
Outline: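 Cells are seeded at 2500 per well and rested 5 hr at 37 C. Compounds are added across a concentration series for 24 hr at 37 C, after which ATP is quantified by luciferase luminescence.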

[10] = Cell Viability - LYMP2-010 (AID 981); note: % is set by controls: 0 for no effect and ±100 for the full control effect; nearly all actives have a fitted effect of over 55% in size
Outline: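 Steps: seed 2500 LYMP2-010 cells per well; incubate 5 hr at 37 C; add compound; incubate 24 hr at 37 C; add CellTiter-Glo, wait 30 min at room temperature; read luminescence. Concentration-response fitted to Hill equation for AC50.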

[11] = Cell Viability - LYMP2-020 (AID 986);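 note: series mostly up to about 92 µM; cells exposed to compound for 24 h at 37 °C; plate controls were DMSO only for no effect and tetraoctylammonium bromide at 92 µM for full effect; nearly all actives have a fitted effect of over 55% in size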
Outline: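 Seed 2500 cells per well and incubate 5 hr at 37 C. Add compounds at a concentration series and incubate 24 hr at 37 C. Add CellTiter-Glo, wait 30 min at RT, read luminescence, and fit a Hill curve for AC50.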

[12] = Cell Viability - LYMP2-024 (AID 988);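 note: plate controls were DMSO only for no effect and 92 µM tetraoctylammonium bromide for full effect; nearly all actives have a fitted effect of over 60% in size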
Outline: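 qHTS cytotoxicity, human lymphoblastoid line, complete medium; 24 h cpd treatment, 37 C; CellTiter-Glo ATP luminescence readout; tetraoctylammonium bromide positive control; AC50 via Hill fit.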

[13] = Cell Viability - LYMP1-002 - Assay at 24 hr (AID 993); note: % is set by controls: 0 for no effect and ±100 for the full control effect
Outline: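 Acute toxicity is measured as concentration-dependent loss of cellular ATP in a human lymphoblastoid line (Coriell LYMP1-002) after 24 h treatment in complete medium. ATP is quantified by luciferase luminescence and AC50 derived by Hill modelling.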

[14] = qHTS assay for small molecule activators of the p53 signaling pathway (AID 651743; active = well fitted activation curve with a large enough effect in the signal ratio, not every such curve was filed as active; the % refers to the signal ratio; note: series mostly up to about 92 µM; % of control where 0% means no effect); conditions: HCT-116 p53RE-bla, beta-lactamase FRET ratio, 16 h; activation: active compounds read high
Outline: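 After 16 hours compound treatment at 37 C, HCT-116 cells stably expressing p53RE-driven beta-lactamase were loaded with LiveBLAzer B/G FRET substrate for 2 hours at room temperature. Fluorescence intensity served as the p53 activation read-out.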

[15] = biological target: Nuclear receptor ROR-gamma (Homo sapiens) (UniProt P51449); assay: qHTS assay for small molecule antagonists of the retinoid-related orphan receptor gamma (ROR-gamma) signaling pathway (AID 651802)
Outline: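 Steps: cells dispensed; compound or DMSO transferred by pin tool; doxycycline added to induce the ROR response element-driven luciferase; plates held 16hr at 37C; ONE-Glo added and luminescence measured.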

[16] = qHTS assay for small molecule antagonists of the retinoid-related orphan receptor gamma (ROR-gamma) signaling pathway - cell viability counter screen (AID 720652; active = well fitted curve in the direction sought with a large enough effect in the repeat runs; an effect the other way counts as inactive or inconclusive;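 note: CHO reporter cells with doxycycline-induced ROR-gamma expression; series mostly up to about 92 µM; compound exposure lasted 16 hr before ATP read; % is set by controls: 0 for no effect and ±100 for the full control effect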)
Outline: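 Steps: seed CHO cells bearing TET-inducible ROR and ROR response element-luciferase; rest 5 hr at 37 C; add compound, then doxycycline; incubate 16 hr; add CellTiter-Glo and read luminescence as ATP-based viability.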

[17] = qHTS assay for cell viability of the p53RE-bla HCT-116 cell line (AID 743292); note: % is set by controls: 0 for no effect and ±100 for the full control effect; nearly all actives have a fitted effect of over 55% in size
Outline: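 ATP-based luminescence, 16 h compound exposure at 37 C, p53RE-bla HCT-116 cells at 4,000/well.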

[18] = qHTS assay for small molecule activators of the human pregnane X receptor (PXR) signaling pathway (AID 720659; call rule not given here; note: 0% is about no effect)
[19] = Cell Viability - HUV-EC-C (AID 542);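 note: cells exposed to compound for 40 hours; % is set by controls: 0 for no effect and ±100 for the full control effect; nearly all actives have a fitted effect of over 35% in size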
Outline: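 Cells were seeded at 1000 per well and incubated 5 hr at 37 °C before compound addition. After 40 hr at 37 °C, CellTiter-Glo reagent was added for 20 min and luminescence read. AC50 values came from Hill-equation modelling.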

[20] = Cell Viability - LYMP2-021 (AID 974)
Outline: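 Loss of cellular ATP, measured with a luciferase-based CellTiter-Glo readout, serves as the toxicity signal in human lymphoblastoid cells treated for 24 hours at 37 C. Potency is reported as AC50 from a standard Hill model.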

Chain of Nuclear receptor ROR-gamma (Homo sapiens) (P51449 whole entry, looked up): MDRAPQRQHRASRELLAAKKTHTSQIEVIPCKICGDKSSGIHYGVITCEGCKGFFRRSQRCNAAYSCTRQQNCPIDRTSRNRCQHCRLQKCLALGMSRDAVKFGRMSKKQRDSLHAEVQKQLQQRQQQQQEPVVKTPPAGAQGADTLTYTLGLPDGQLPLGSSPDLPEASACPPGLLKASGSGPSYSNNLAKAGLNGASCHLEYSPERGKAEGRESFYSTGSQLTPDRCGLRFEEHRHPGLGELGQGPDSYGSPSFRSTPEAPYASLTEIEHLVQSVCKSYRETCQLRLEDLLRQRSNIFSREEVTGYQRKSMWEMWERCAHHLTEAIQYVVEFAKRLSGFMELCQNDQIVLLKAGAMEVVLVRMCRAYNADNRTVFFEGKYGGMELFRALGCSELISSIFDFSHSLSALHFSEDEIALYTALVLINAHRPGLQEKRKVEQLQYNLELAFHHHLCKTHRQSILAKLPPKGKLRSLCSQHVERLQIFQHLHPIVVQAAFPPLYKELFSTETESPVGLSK

O=C(O)[C@H]1CCN1
inactive: outcome [1]

C[C@@H](Cc1ccc(O)cc1)NC[C@@H](O)c1cc(O)cc(O)c1
inactive: outcome [1]

COc1ccc2c(c1)[C@]13CCCC[C@@H]1[C@H](C2)NCC3
inactive: outcome [1]

C[C@@]12CC[C@H]3[C@@H](CC=C4C[C@H](OS(=O)(=O)O)CC[C@]43C)[C@H]1CCC2=O
inactive: outcome [1]

COc1ccc2c3c1O[C@@H]1C(=O)CC[C@@]4(O)[C@@H](C2)N(CC2CC2)CC[C@]314
inactive: outcome [1]

C[C@]12CC[C@H](O)C[C@@H]1CC[C@H]1[C@H]2CC[C@]2(C)[C@H](C(=O)CO)CC[C@@H]12
inactive: outcome [1]

N[C@H](CCl)C(=O)O
inactive: outcome [1]

C[N+]1(C)C2CC(OC(=O)C(CO)c3ccccc3)CC1[C@@H]1O[C@H]21 (some centres not stated)
inactive: outcome [1]

COc1ccc2c(c1O)-c1cccc3c1[C@H](C2)N(C)CC3
inactive: outcome [1]

Oc1ccc2c3c1O[C@@H]1c4[nH]c5c(c4C[C@@]4(O)[C@@H](C2)N(CC2CC2)CC[C@]314)C[C@]1(O)[C@@H]2Cc3ccc(O)c4c3[C@@]1(CCN2CC1CC1)[C@H]5O4
inactive: outcome [1]

COc1cc([C@@H](O)CN)ccc1O
inactive: outcome [1]

C[N+]1(C)CCc2cc3c(cc2[C@@H]1[C@@H]1OC(=O)c2c1ccc1c2OCO1)OCO3
inactive: outcome [1]

CO[C@@H]1CC=C2CCN3CCC4=C(CC(=O)OC4)[C@]23C1
inactive: outcome [1]

C[C@]12CC[C@H](O)CC1=CC[C@@H]1[C@H]2CC[C@]2(C)C(=O)CC[C@H]12
inactive: outcome [1]

C[C@@]12CC[C@H]3[C@@H](CC[C@@H]4C[C@H](O)CC[C@]43C)[C@H]1CC[C@H]2O
inactive: outcome [1]

CC(C)C[C@H](NP(=O)(O)O[C@@H]1O[C@@H](C)[C@@H](O)[C@@H](O)[C@H]1O)C(=O)N[C@@H](Cc1c[nH]c2ccccc12)C(=O)O
inactive: outcome [1]

C=CCN1CC[C@]23c4c5ccc(O)c4O[C@@H]2/C(=N/NC(=O)c2ccccc2)CC[C@@]3(O)[C@H]1C5
inactive: outcome [1]

C[C@@H]1Cc2cc3c(cc2C(c2ccc(N)cc2)=NN1)OCO3
inactive: outcome [1]

COc1cc(C[C@H](C)N)c(OC)cc1I
inactive: outcome [1]

NC[C@H](O)c1cc(O)c(O)cc1F
inactive: outcome [1]

C[C@@H]1O[C@H]1P(=O)(O)O
inactive: outcome [1]

CCNC(=O)[C@@H]1O[C@@H](n2cnc3c(N)ncnc32)[C@@H](O)[C@H]1O
inactive: outcome [1]

CC(C)N[C@@H](C)Cc1ccc(I)cc1
inactive: outcome [1]

N[C@H](Cn1ccc(=O)[nH]c1=O)C(=O)O
inactive: outcome [1]

NC(=O)CN1C[C@@H](O)CC1=O
inactive: outcome [1]

C[Se]C[C@@H](N)C(=O)O
inactive: outcome [1]

Nc1ncnc2c1ncn2[C@@H]1O[C@@H](COP(=O)(O)CP(=O)(O)OP(=O)(O)O)[C@H](O)[C@@H]1O
inactive: outcome [1]

CCCN1CC[C@@H]2c3cc(O)ccc3CC[C@H]21
inactive: outcome [1]

COC(=O)[C@H](N)CCCN=C(N)N[N+](=O)[O-]
inactive: outcome [1]

CN1C[C@@H](CS(=O)(=O)N(C)C)C[C@H]2c3cccc4c3c(cn4C)C[C@@H]21
inactive: outcome [1]

CC(=O)OCC1=C(C(=O)[O-])N2C(=O)[C@@H](NC(=O)CCC[C@@H](N)C(=O)[O-])[C@@H]2SC1.[Zn+2]
inactive: outcome [1]

CCN(CC)c1ncnc2c1ncn2[C@@H]1O[C@@H](COP(=O)(O)OP(=O)(O)C(Br)(Br)P(=O)(O)O)[C@H](O)[C@@H]1O
inactive: outcome [1]

BrCCc1ccccc1
inactive: Potency [2] > 92 µM | Potency [3] > 92 µM | outcome [4] | Potency [5] | Potency [6] | Potency [7] | Potency [8] | Potency [9] | Potency [10] | Potency [11] | Potency [12] | Potency [13] | activation [14] -5.87% | Potency [15] | Potency [16] | Potency [17] | outcome [18]

CCC#N
inactive: Potency [2] > 92 µM | Potency [3] > 92 µM | Potency [19] | outcome [4] | Potency [5] | Potency [6] | Potency [7] | Potency [8] | Potency [20] | Potency [9] | Potency [10] | Potency [11] | Potency [13] | Potency [15] | Potency [16] | Potency [17] | outcome [18]

Cc1ccc(N)cc1N
inactive: Potency [2] > 92 µM | Potency [19] | outcome [4] | Potency [5] | Potency [7] | Potency [8] | Potency [20] | Potency [9] | Potency [10] | Potency [11] | Potency [12] | Potency [13] | activation [14] -3.51% and -0.675% | Potency [15] | Potency [16] | Potency [17] | outcome [18]

Cc1cc(-c2cc(C)c(N)c(C)c2)cc(C)c1N
inactive: Potency [2] > 92 µM | Potency [3] > 92 µM | Potency [19] | outcome [4] | Potency [5] | Potency [7] | Potency [8] | Potency [20] | Potency [9] | Potency [10] | Potency [11] | Potency [12] | Potency [13] | activation [14] -3.17% | Potency [15] | Potency [16] | Potency [17] | outcome [18]

O=C(O)C(Cl)Br (configuration not stated)
inactive: Potency [3] > 92 µM | Potency [19] | Potency [6] | Potency [7] | Potency [8] | Potency [20] | Potency [9] | Potency [12] | Potency [13] | activation [14] 0.485% | Potency [15] | Potency [16] | Potency [17] | outcome [18]

CCCBr
inactive: Potency [3] > 92 µM | Potency [19] | outcome [4] | Potency [5] | Potency [6] | Potency [7] | Potency [20] | Potency [9] | Potency [10] | Potency [11] | Potency [12] | Potency [13] | activation [14] -0.771% | Potency [15] | Potency [16] | Potency [17] | outcome [18]

BrC(Br)Br
inactive: Potency [2] > 92 µM | Potency [3] > 92 µM | Potency [19] | outcome [4] | Potency [5] | Potency [6] | Potency [7] | Potency [8] | Potency [20] | Potency [9] | Potency [10] | Potency [12] | Potency [15] | Potency [16] | Potency [17] | outcome [18]

CC(=O)CCC(C)=O
inactive: Potency [3] > 92 µM | outcome [4] | Potency [6] | Potency [8] | Potency [20] | Potency [9] | Potency [10] | Potency [11] | Potency [12] | Potency [13] | activation [14] 0.727% | Potency [16] | Potency [17] | outcome [18]
